Rows were chosen to be rich in hits. Some 19% of all compounds tested hit in one or more screens of this group.
HT1080 IDH1KD tx – qHTS for induction of synthetic lethality in tumor cells producing 2HG: qHTS for the HT-1080-IDH1KD cell line | Potency, µM (top dose mostly 46.1 µM), inactives show at the top dose activity, negative = toxicity, usual class: cytotoxic | actives 2% (n = 360,000) | HT-1080 IDH1 knockdown viability, ATP luminescence, 48 h;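 further: potency means the concentration at half of the fitted maximal effect; 0% = DMSO wells and -100% = cell-free medium wells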
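HT-1080-IDH1KD cells (IDH1 knocked down), 750/well in RPMI with 5% FBS, treated with compound 48 h at 37 degrees C. Viability by CellTiter-Glo luminescence, normalised to DMSO and no-cell wells; concentration-response curves classed.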
HT1080-NT tox – qHTS for induction of synthetic lethality in tumor cells producing 2HG: qHTS for the HT-1080-NT fibrosarcoma cell line; actives 1.6% (n = 360,000); HT-1080-NT fibrosarcoma viability, CellTiter-Glo ATP luminescence, 48 h; AID 686970, 2013; Potency, µM (doses to about 46.1 µM), inactives show at the top dose activity, negative = less viability, hits mostly cytotoxic;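 further: NT is the 2HG producing partner of a matched IDH1 knockdown line; potency means the concentration at half of the fitted maximal effect; 0% = DMSO-treated cells and -100% = media-only wells without cells; nearly all actives have a fitted effect of over 55% in size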
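HT-1080-NT; 750 cells/well; 5% FBS RPMI; 48 h compound, 37 degrees C; CellTiter-Glo luminescence; curve fitting and curve-class assignment.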
IL1B secr inh – qHTS for Inhibitors of Inflammasome Signaling: IL-1-beta AlphaLISA Primary Screen. activity change, % at 57.5 µM. actives 4.7% (n = 360,000). THP-1 LPS/ATP IL-1B secretion, AlphaLISA, 16 h; active compounds read low. AID 743279, 2014; in the data active means activity change below about -50%; inconclusive means mostly about -30% to -49%
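THP-1 cells pretreated 1 hr with compounds (up to 57.5 uM final), then stimulated with LPS (250 ng/mL final) plus ATP (1.25 mM final); secreted IL-1B measured by AlphaLISA after 16 hr, decreased signal indicating inhibition.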
DT40 TDP1 CPT – qHTS for Inhibitors of human tyrosyl-DNA phosphodiesterase 1 (TDP1): qHTS in cells in presence of CPT. chicken DT40 Tdp1-/-;hTDP1 cells + 20 nM CPT, ATP luminescence, 48 h. Potency, µM (doses to about 46.2 µM), for the others: top-dose activity change, negative = growth inhibition, hits mostly inhibitors. actives 12% (n = 420,000); further: potency means the concentration at half of the fitted maximal effect; nearly all actives have a fitted effect of over 55% in size
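Chicken DT40 Tdp1-/- cells complemented with human TDP1, 400 cells/well, exposed to compounds plus 20 nM camptothecin for at least 48 h at 37 C; viability read as ATP content by CellTiter-Glo luminescence.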
TDP1 cell noCPT – qHTS for Inhibitors of human tyrosyl-DNA phosphodiesterase 1 (TDP1): qHTS in cells in absence of CPT; DT40 Tdp1-/- hTDP1 cells, no CPT, ATP luminescence, 48 h; Potency, µM (highest dose often 46.2 µM), without a hit: at the highest dose activity change, negative = growth inhibition, most hits filed as inhibitors; actives 15% (n = 420,000); further: potency means the concentration at half of the fitted maximal effect; nearly all actives have a fitted effect of over 55% in size
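DT40 Tdp1-/-;hTDP1 cells, no CPT (DMSO vehicle only), 400 cells/well; compounds pin-transferred; ≥48 hr, 37 °C; CellTiter-Glo 30 min RT dark, luminescence read.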
* hit, by the source's call; i = inactive; ? = inconclusive; · = no result given. Unless noted, the call rests on the fitted dose curve; in most records, active means well fitted curve in the direction sought with a large enough effect; inconclusive means small, poorly fitted or top-dose-only effect, or another doubt; inactive means no such curve, though single readings can be large; an effect the other way counts as inactive or inconclusive. Unless noted, on the % scale 0 is the no-effect control and ±100 the full control effect.

SMILES	HT1080 IDH1KD tx	HT1080-NT tox	IL1B secr inh	DT40 TDP1 CPT	TDP1 cell noCPT
CCOC(=O)C1(C)CCN1C(=O)COc1ccccc1 (stereo not drawn)	6%	23%	-13	2%	-3%
CCOc1ccccc1Nc1cc(C)nc2ccccc12	-15%	-5%	-10	18µM*	?
Cn1c(CCCNC(=O)c2ccccc2)nc2ccccc21	15%	7%	17	-21%	-26%
CC1CCN(c2ccc(-c3cccc(NC(=O)c4ccco4)c3)nn2)CC1	?	?	-78*	?	?
O=C(c1ccc(F)c(S(=O)(=O)N2CCOCC2)c1)N1CCc2ccccc21	-1%	0%	i	?	?
COc1ccccc1/C=C/C=N/n1c(C2CCCCC2)n[nH]c1=S	-27%	-10%	-3	?	16µM*
CN(C)c1ccc(CN(Cc2ccco2)C(=O)c2ccco2)cc1	-1%	-3%	-28	?	?
Clc1ccc(-c2noc(-c3cccnc3NCc3ccco3)n2)cc1	·	·	·	2%	4%
COc1ccc(C)cc1Nc1n[n+](-c2ccccc2)c(-c2ccc(NC(C)=O)cc2)s1	-5%	2%	-12	?	-27%
CC1(C(=O)Nc2ccccc2)CCN1C(=O)CCc1ccc(Cl)cc1Cl (stereo not drawn)	0%	-3%	-6	?	21µM*
CCCCN(C)c1c(C)nc2ccc(C(=O)NCCOc3ccc(OC)cc3)cn12	-24%	-1%	-13	13µM*	18µM*
O=c1c2c3c(sc2nc2n1CCCCC2)CCCC3	-7%	-2%	-1	23µM*	-20%
O=C1CCCCC1Sc1nnc(-c2ccc3c(c2)OCO3)o1 (stereo not drawn)	-11%	-17%	1	-23%	-15%
O=c1[nH]c2cc(Cl)c(Br)cc2o1	?	3%	32	6%	-15%
Cc1ccc(N=C2NC(=O)/C(=C\c3ccco3)S2)cc1	4%	3%	0	-29%	?
CN(C)S(=O)(=O)c1ccc(NC(=O)C2CC(=O)N(Cc3ccccc3Cl)C2)cc1 (stereo not drawn)	-2%	-15%	13	8%	0%
CCN1CCC(N(Cc2ccc3c(c2)OCO3)C(=O)Nc2cc(Cl)ccc2C(=O)OC)CC1	·	·	·	13µM*	7.3µM*
COc1ccccc1/C=C/C(=O)NCC(=O)n1nc(C)cc1C	5%	29%	3	16%	-1%
COc1cc(/C=N/NC(=O)CCn2cnc(-c3ccccc3)c2-c2ccccc2)ccc1O	?	16µM*	-14	?	18µM*
COc1cccc(C(=O)Nc2nnc(SCC(=O)Nc3ccc(NC(C)=O)cc3)s2)c1	12%	6%	-7	2%	3%
Cc1ccc(OCC(=O)Nc2cc(NC(=O)COc3ccc(C)cc3)cc(C(=O)O)c2)cc1	5%	5%	32	-2%	5%
COc1cccc(OCC(O)CNC(=O)c2oc3ccc(C)cc3c2C)c1 (stereo not drawn)	-2%	-14%	6	7%	?
C[C@H](CO)N1C[C@H](C)[C@H](CN(C)Cc2ccncc2)Oc2cc(-c3ccccc3F)ccc2S1(=O)=O	20%	12%	-29	15µM*	23µM*
COCCNC(=O)C1(C)CCCN(C(=O)c2ccco2)C1 (stereo not drawn)	24%	9%	53	-1%	-1%
CCOC(=O)C1(C)CCN1C(=O)c1cc(-c2ccc(Cl)cc2)oc1C (stereo not drawn)	?	-24%	-103*	18µM*	5.2µM*
SMILES	HT1080 IDH1KD tx	HT1080-NT tox	IL1B secr inh	DT40 TDP1 CPT	TDP1 cell noCPT
COc1ccc(-c2cc(-c3ccc(Cl)cc3)n[nH]2)c(O)c1	3%	-4%	?	?	?
O=C(NCC(=O)N1CC=C(c2ccccc2)CC1)c1ccc(F)cc1	3%	3%	-3	-4%	?
CCN(CC)CCOC(=O)c1ccc(N)cc1Cl	·	·	·	-3%	-11%
COc1ccc(N(C(C)C(=O)N2CCCC2)S(C)(=O)=O)cc1 (stereo not drawn)	8%	11%	19	7%	-6%
CC(C)CC(=O)[C@@H](O)Cc1ccc(O)cc1	4%	19%	22	-3%	-22%
COCCCNC(=O)c1cc2c(=O)oc3ccc(C)cc3c2s1	·	·	·	6.5µM*	5.8µM*
CCCNC(=O)N1C[C@H](O)COC[C@@H]2O[C@@H](CC(=O)NCCCN3CCOCC3)CC[C@H]21	19%	24%	12	0%	2%
Cc1cc(C)nc(SCC(=O)N/N=C/c2cccc([N+](=O)[O-])c2)n1	-5%	0%	6	18µM*	23µM*
CCn1c(SCc2nc(-c3ccc(Cl)cc3)no2)nnc1-c1ccco1	?	-17%	?	?	21µM*
COc1ccc(N2CCN(C(CNC(=O)C(=O)NCCc3c[nH]c4ccccc34)c3ccco3)CC2)cc1 (stereo not drawn)	-11%	-10%	-52*	-16%	?
COc1cccc(/C=N/Nc2ncnc3c2ncn3Cc2ccccc2)c1O	?	-14%	-52*	3.7µM*	4.6µM*
Cc1cc(C)c(C(=O)N2CCCC(N3CCN(c4cccc(C(F)(F)F)c4)CC3)C2)o1 (stereo not drawn)	?	-18%	-6	21µM*	8.2µM*
Cc1cccc(COCC(CC(C)C)N2CCN(C(=O)c3ccc(C(C)(C)C)cc3)CCC2=O)c1 (stereo not drawn)	?	0%	-73*	?	18µM*
COc1cccc(OCc2cc(/C=N/NC(=O)c3ccn[nH]3)ccc2OC)c1	-18%	-23%	34	?	26µM*
CCN(CC)S(=O)(=O)c1ccc(N2CCOCC2)c(NC(=O)c2ccc3c(c2)OCCO3)c1	0%	2%	-4	16µM*	21µM*
CC[C@]12c3[nH]c4ccccc4c3CCN1C(=O)C(CC(=O)NC/C=C(\C)CCC=C(C)C)C[C@@H]2C(=O)N1CCN(C(=O)C2CC2)CC1 (stereo partly drawn)	-24%	-3%	?	21µM*	15µM*
CCOC(=O)c1ccccc1NC(=O)N1CCn2c(C)ccc2C1CC (stereo not drawn)	8%	6%	1	23µM*	?
Cc1cnc(C(=O)N2CCCC(C(=O)c3ccc(Cl)cc3C)C2)cn1 (stereo not drawn)	5%	-7%	80	?	?
Cc1ccc2nc(Cl)c(/C=N/Nc3ccc(C(=O)O)cc3)cc2c1	-6%	-3%	30	-6%	?
COc1cccc(CNc2nc3cc(-c4cccc(C(F)(F)F)c4)sc3c(=O)n2C)c1	8%	7%	37	-26%	-39%
CN(c1ccccc1)S(=O)(=O)c1cccc(NC(=O)CN2CCCc3ccccc32)c1	-14%	-17%	-28	?	18µM*
